The list is not random: actives were taken first. Their share in the collection is about 2.7%.
ERb coact inh – blocks coactivator binding to human estrogen receptor beta; TR-FRET ER-beta LBD / SRC1-Cy5 peptide binding; receptor agonist-loaded with 1 µM estradiol; inhibition, % at 25.6 µM; actives 1.3% (n = 86,000); Q92731; AID 633;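 active = compounds whose percent inhibition of the receptor-coactivator binding signal exceeds about 50% in the single-dose screen, limit read from the data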
Target sequence (Q92731 whole entry, looked up, the tested form may be a part): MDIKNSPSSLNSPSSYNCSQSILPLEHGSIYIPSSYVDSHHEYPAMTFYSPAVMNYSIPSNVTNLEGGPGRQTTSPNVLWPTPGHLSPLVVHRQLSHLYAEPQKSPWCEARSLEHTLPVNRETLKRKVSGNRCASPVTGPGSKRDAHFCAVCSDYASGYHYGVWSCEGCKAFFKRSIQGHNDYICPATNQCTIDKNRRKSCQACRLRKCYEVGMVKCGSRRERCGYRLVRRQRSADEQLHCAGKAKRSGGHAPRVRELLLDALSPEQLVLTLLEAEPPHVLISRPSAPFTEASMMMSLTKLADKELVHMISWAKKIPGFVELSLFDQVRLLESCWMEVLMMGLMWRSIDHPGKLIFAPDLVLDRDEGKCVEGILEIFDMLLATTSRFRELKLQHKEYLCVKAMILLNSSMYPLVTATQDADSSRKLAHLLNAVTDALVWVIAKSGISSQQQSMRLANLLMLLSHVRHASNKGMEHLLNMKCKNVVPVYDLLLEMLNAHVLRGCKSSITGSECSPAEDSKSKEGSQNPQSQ
MRP resist rev – compounds reversing MRP-mediated drug resistance | H69AR cells + 2 uM doxorubicin, CellTiter-Glo, 72 h | differential viability (reversal), % at 10 µM | actives 0.04% (n = 85,000) | AID 602;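 active = viability drop by adding the cancer drug above about 55%, with treated viability meeting a 40% cutoff, limit read from the data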;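 note: larger differential means the compound sensitizes cells more to doxorubicin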
ERa coact inh – blocks coactivator binding to human estrogen receptor alpha. TR-FRET ER-alpha LBD / SRC-1 peptide, estradiol-bound. inhibition, % at 25.6 µM. actives 1.7% (n = 86,000). AID 629; in the data active = inhibition above about 50%
ERa coact pot – ER-alpha (human) coactivator binding potentiation. coactivator binding (% of control), % at 25.6 µM. TR-FRET ERalpha-LBD/SRC-Cy5 coactivator binding, 2 h; 100 = basal binding, no effect. actives 1.3% (n = 86,000). P03372; in the data active = activity above about 200%;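 note: binding measured in presence of low estradiol as agonist stimulus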
MRP-1 activ – activates MRP-1 | AID 799 | viability increase, % at 10 µM | H69AR cells + doxorubicin, viability rescue, CellTiter-Glo | actives 0.61% (n = 140,000);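 active = viability gain under doxorubicin at or above a set limit, the compound median plus 3 SD, cut at about 4.7% in these data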;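 note: MRP-1 overexpressing cells given doxorubicin 25 µM after compound pretreatment; 18-22 h compound pretreatment then 72 h with doxorubicin before readout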
A number is an active result; - = inactive; . = no result given; [ ] = dose if it differs, or a comment.

SMILES | ERb coact inh | MRP resist rev | ERa coact inh | ERa coact pot | MRP-1 activ
CCCCc1nnc(NC(=O)C2CC(=O)N(c3ccc4c(c3)OCCO4)C2)s1 (centres undefined) | . | . | . | . | -
Cc1cc(=O)oc2cc(OCC(=O)Nc3nnc(CC(C)C)s3)ccc12 | - | - | - | - | -
O=C(CSc1nnc(-c2cccs2)n1-c1ccccc1)Nc1ccccc1 | - | - | - | 969[fluorescence artefact?] | -
COc1ccc(CCNC(=O)CSc2ncnc3c2oc2ccccc23)cc1OC | - | - | - | - | -
N#Cc1nc(-c2ccc(OCc3ccccc3)cc2)oc1NCCN1CCOCC1 | - | - | - | 235[fluorescence artefact?] | -
O=c1[nH]c(N/N=C/c2ccccc2Br)nnc1-c1ccccc1 | . | . | . | . | 4.8
N=C(N)SCc1ccccn1 | . | . | . | . | 6.3
N#C/C(=C\c1ccc(Cl)cc1)c1nc2ncccc2[nH]1 | . | . | . | . | -
CC1(C)Cc2c(C#N)c(SCC(=O)c3ccccc3)nc(N3CCOCC3)c2CO1 | - | - | - | 246.0[fluorescence artefact?] | -
CC(NC(=O)/C=C/c1cnc2ccccc2n1)C12CC3CC(CC(C3)C1)C2 (centres undefined) | . | . | . | . | -
CN(CCOc1ccc(Cl)cc1)c1ccc(S(=O)(=O)N2CCCCC2)cn1 | - | - | - | 236[fluorescence artefact?] | -
COc1ccc(-c2nc(-c3ccc(Br)o3)no2)cc1 | - | - | - | - | -
c1ccc(-c2noc(-c3ccc4ccccc4c3)n2)nc1 | - | - | - | - | -
O=C(COC(=O)c1ccco1)NCc1ccco1 | - | - | - | - | -
C=CCc1cccc2cc(C(=O)OCC(=O)c3ccccc3)c(=O)oc12 | - | - | - | - | -
O=C1C(c2ccnc3ccccc23)=C(O)c2ccccc21 | - | - | - | 309 | -
COc1ccc(NC(=O)CCCC2CCCCC2)cc1S(=O)(=O)N1CCCCC1 | . | . | . | . | 5.7
Cc1ccc(C(C)C)c(OCC(=O)OCc2c(C)noc2C)c1 | 51[fluorescence artefact?] | - | - | - | -
O=c1nc2n(c3sc4c(c13)CCC4)Cc1ccccc1-2 | - | - | - | - | .
CCOc1ncccc1C(=O)OCC(=O)Nc1cc(C(=O)OC)ccc1C(=O)OC | - | - | - | 372[fluorescence artefact?] | .
O=C(N/N=C/c1cccc(C(F)(F)F)c1)C1CCN(c2ncc(C(F)(F)F)cc2Cl)CC1 | . | . | . | . | -
COc1ccc2c(c1)Cc1sc(NC(=O)c3ccccc3)nc1-2 | - | - | - | - | -
CC(C)(C)c1cc(Br)ccc1OCC(=O)Nc1ncn[nH]1 | - | - | - | - | 6.2
COC(=O)/C(=C/c1ccco1)NC(=O)c1ccco1 | . | . | . | . | -
O=C(COC(=O)c1ccccc1Oc1ccccc1)NCc1ccco1 | - | - | 63.8 | - | -
SMILES | ERb coact inh | MRP resist rev | ERa coact inh | ERa coact pot | MRP-1 activ
CCCN1C(=O)/C(=N\OCC(=O)Nc2ccc(C(C)C)cc2)c2ccccc21 | . | . | . | . | 6.5
CCOc1cccc2sc(NC(=O)c3ccc(Br)s3)nc12 | - | - | - | 432.9[fluorescence artefact?] | -
CC1CCCCN1C(=O)CSc1nc(C2CC2)nc2c1cnn2-c1ccccc1 (centres undefined) | . | . | . | . | -
Cc1ccc2nc(SC(C(=O)c3ccccc3)c3ccccc3)nc(C)c2c1 (centres undefined) | . | . | . | . | -
CC(=O)Nc1ccc(NC(=O)C2CCCN(c3ncccn3)C2)cc1 (centres undefined) | - | - | - | - | -
COc1ccc(Cl)cc1NC(=O)CSc1ncnc2c1oc1ccccc12 | - | - | - | 230 | -
Cc1cccn2c(=O)c3cc(C(=O)N4CCc5ccccc5C4)n(C)c3nc12 | - | - | - | - | .
CCCC(O)(CCN(C)C)c1ccc(OC)cc1 (centres undefined) | - | - | - | - | -
CCOC(=O)/C=C1\SCC(=O)N1CC(=O)c1ccc[nH]1 | 64.4[fluorescence artefact?] | - | 86.7[fluorescence artefact?] | - | -
Cc1nc(C)c(C(=O)Nc2nc3c(C)cccc3s2)o1 | 91[fluorescence artefact?] | - | 92[fluorescence artefact?] | - | -
COc1cccc(C(=O)Nc2ccc3nc(N4CCN(c5ncccn5)CC4)cc(C)c3c2)c1OC | . | . | . | . | -
COc1ccc2c3c(cccc13)NN=C2C | 99[fluorescence artefact?] | - | 98[fluorescence artefact?] | - | .
O=C(O)c1ccc2c(c1)[C@@H]1C=CC[C@@H]1[C@H](c1ccccn1)N2 | 85.8 | - | 68.3 | - | .
Cc1ccc(CNC(=O)CSc2c3c(nc4cc(Cl)ccc24)CCCC3)o1 | - | - | - | - | -
O=C(c1cccc(F)c1)N1CCN(C(=O)c2cc3ncc(Br)cn3n2)CC1 | 59 | - | 55 | - | -
Cc1ccc(/C=C2\SC(=S)N(CCCC(=O)Nc3nccs3)C2=O)cc1 | . | . | . | . | 5.3
Cc1ccc(NC(=O)CSc2nnc(-c3ccco3)c(-c3ccco3)n2)cc1 | 73.6[fluorescence artefact?] | - | 80.9[fluorescence artefact?] | - | -
CC1(C)CC(NCc2ccc3c(c2)OCO3)CCO1 (centres undefined) | - | - | - | - | -
O=C(Nc1cccc(-c2cnc3ccccc3n2)c1)c1ccco1 | - | - | - | - | -
O=C(Nc1ccc(Cc2ccncc2)cc1)C1CCC(N2C(=O)C3CC=CCC3C2=O)CC1 (centres undefined) | 52.8 | - | 55.3 | - | -
CCn1c(SCC(=O)Nc2ccc(C(=O)OC)cc2)nnc1-c1cccs1 | - | - | - | 304[fluorescence artefact?] | -
CN(C)c1ccc(O)c2c1CC1CC3[C@@H](N(C)C)C(=O)C(C(N)=O)=C(O)[C@]3(O)C(=O)C1=C2O (some centres undefined) | 99.7[fluorescence artefact?] | - | 98.1[fluorescence artefact?] | - | -
O=C1c2ccccc2C(=O)C1c1nccc2ccccc12 | . | . | . | . | -
Cc1cc(C)n2cc(CSc3nc4ccccc4s3)nc2n1 | . | . | . | . | -
COc1ccc(OCCC(=O)OCC(=O)NCc2ccco2)cc1 | - | - | 81.2 | 232.6[fluorescence artefact?] | -
SMILES | ERb coact inh | MRP resist rev | ERa coact inh | ERa coact pot | MRP-1 activ
O=C(CN1C(=O)c2ccccc2C1=O)N1CCN(c2nnc(-c3ccccc3)c3ccccc23)CC1 | - | - | - | 219.8 | -
CN(C)c1ccc(C=Nc2ccccc2)cc1 | - | - | - | - | -
O=[N+]([O-])c1cc(/C=N/OCc2c(Cl)cccc2Cl)ccc1N1CCOCC1 | . | . | . | . | -
COc1ccc(-c2cc(C(=O)NCc3ccc(Cl)cc3)no2)cc1OC | . | . | . | . | -
O=c1[nH]c(-c2ccccc2O)nc2c1CCCC2 | - | - | - | - | -
Cc1ccc(-c2nc(NC(=O)CSc3nnnn3-c3ccccc3)ns2)cc1 | - | - | - | 219.2 | -
Cc1nn(CC(=O)OC(C)C(=O)Nc2ccccc2[N+](=O)[O-])c(C)c1[N+](=O)[O-] (centres undefined) | . | . | . | . | -
COC(=O)CCC(NC(=O)OCc1ccccc1)C(=O)NC(CC(C)C)C(=O)OC (centres undefined) | - | - | - | - | -
O=C(Nc1ccc(F)cc1F)c1noc2c1CCC2 | 91[fluorescence artefact?] | - | 86[fluorescence artefact?] | - | -
CCC(=O)N1CCN(c2ccc(NC(=O)c3ccc(-c4ccccc4)cc3)cc2)CC1 | - | - | - | - | -
CCn1nc(C)c(NC(=O)/C=C/c2ccc(OC)c(COc3ccc(Cl)cc3Br)c2)c1C | 51.6[fluorescence artefact?] | - | 95.1[fluorescence artefact?] | 310.6[fluorescence artefact?] | 7.2
CCOC(=O)c1sc(=NC(=O)c2cc(OC)c(OC)c(OC)c2)n(C)c1C | - | - | - | 208 | -

Assay outcomes deposited in PubChem by several laboratories.
